According to PubChem BioAssay AID449762 (Southern Research Specialized Biocontainment Screening …, 2010):
About 1,900 (0.58%) of roughly 330,000 compounds were called active. Not shown: some 4% with an inconclusive outcome. Not all results are given here. Measured potencies and affinities stand elsewhere. A number with no mark means an inactive call. No stated cut-off is given here; in the data, inconclusive means inhibition above about 70% without an active follow-up result; inactive means below that.

Experiment: M. tuberculosis growth inhibition, HTS (AID 449762);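 further: bacterial growth assessed after seven days of incubation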
Conditions: M. tuberculosis H37Rv growth inhibition, 7H9 media; at 25 µM; active compounds read high

Question: Which inhibition does the source give for `CCNc1nc(NC(C)C)nc(ON=C(C)C)n1` here?
Answer: -5.67%

Question: Which inhibition does the source give for `Cc1cc(C(=O)N=Nc2c(O)n(C)c3ccccc23)c(C)o1` here?
Answer: 5.51%

Question: For `COc1ccc(C(C)=O)cc1COC(=O)c1cc2ccccc2cc1O`, which inhibition is on record?
Answer: -1.43%

Question: For `COc1ccc(C(C)=O)cc1COC(=O)c1cc(C)nc2ccccc12`, which inhibition is on record?
Answer: 11.9%

Question: Which inhibition does the source give for `C=CCn1c(C)c(/C=C/c2cc[n+](C)cc2)c2ccccc21` here?
Answer: 0.73%

Question: For `Cc1ccc2[nH]cc(/C=C/c3cc[n+](C)cc3)c2c1`, which inhibition is on record?
Answer: -0.27%

Question: Which inhibition does the source give for `Cc1c(C)n2c(SCC(=O)Nc3cccc4ccccc34)nnc2[nH]c1=O` here?
Answer: 5.62%

Question: With `Cc1onc(-c2c(Cl)cccc2Cl)c1C(=O)O/N=C(\C#N)c1c(Cl)cccc1Cl` as the compound, how does the inhibition read?
Answer: -0.37%

Question: For `C/C(=N\OC(=O)c1c(-c2c(F)cccc2Cl)noc1C)c1nccs1`, which inhibition is on record?
Answer: 3.84%

Question: For `CCOC(=O)[C@H]1[C@H]2COc3ccc(Br)cc3[C@@H]2N2C(=O)N(c3ccccc3)C(=O)[C@@]12C`, which inhibition is on record?
Answer: 6.24%

Question: Which inhibition does the source give for `CCOc1ccc(CNC(=O)C2CCCN(S(=O)(=O)N3CC(C)CC(C)C3)C2)cc1OC` (centres undefined) here?
Answer: -1.45%

Question: With `COC(OC)c1ccnc(-c2ccc(OC(=O)c3ccccc3)cc2)n1` as the compound, how does the inhibition read?
Answer: 57%

Question: For `COC(OC)c1ccnc(-c2ccc(OC(C)=O)cc2)n1`, which inhibition is on record?
Answer: 0.19%

Question: For `CCC[N+](CC#Cc1ccccc1)(CCC)CC(=O)OC`, which inhibition is on record?
Answer: 0.57%

Question: For `Cc1occc1-c1nnc(SCC(=O)NC2CC2)n1C(C)C`, which inhibition is on record?
Answer: 6.3%

Question: Which inhibition does the source give for `CCOCCn1c(=O)c2c(nc3n2CCCN3Cc2ccccc2)n(C)c1=O` here?
Answer: 4.47%

Question: For `CCCC(O)(c1ccc(CC)cc1)C(CN1CCOCC1)c1ccccc1` (centres undefined), which inhibition is on record?
Answer: 9.99%

Question: For `CCOC(=O)CSc1nc2ccsc2c(=O)n1C1CCN(C(=O)OCC)CC1`, which inhibition is on record?
Answer: 39.3%

Question: Which inhibition does the source give for `CCOC(=O)N1CCC(n2c(SCC(=O)c3ccccc3)nc3ccsc3c2=O)CC1` here?
Answer: -5.37%

Question: Which inhibition does the source give for `COc1ccc(/C=N/NC(=O)c2cccc(C(=O)N/N=C/c3ccc(OC)cc3)n2)cc1` here?
Answer: -1.47%

Question: With `O=C(CN1C(=O)COc2ccccc2C1=O)c1ccc2c(c1)OCCO2` as the compound, how does the inhibition read?
Answer: 4.6%

Question: Which inhibition does the source give for `O=C(OC(C(=O)c1c[nH]c2ccccc12)c1ccccc1)c1cnccn1` (centres undefined) here?
Answer: 1.97%

Question: For `Nc1nnnn1/N=C/c1ccccc1`, which inhibition is on record?
Answer: -0.26%

Question: For `Nc1nnnn1/N=C/C=C/c1ccccc1`, which inhibition is on record?
Answer: -3.78%

Question: With `CCOC(=O)N1CCC(N2C(=O)c3ccc(C(=O)Nc4ccc(F)cc4F)cc3C2=O)CC1` as the compound, how does the inhibition read?
Answer: -5.69%

Question: With `CCOC(=O)N1CCN(S(=O)(=O)c2ccc(C(=O)N(CCN(C)C)c3nc4c(C)cccc4s3)cc2)CC1` as the compound, how does the inhibition read?
Answer: -14.4%

Question: For `CC1=C(c2ccc(F)cc2)[N+](=O)C(C)(C)N1[O-]`, which inhibition is on record?
Answer: -6.06%

Question: With `Cc1ccc(C(C(=O)NC(C)(C)C)N(Cc2ccccc2)C(=O)c2snc(C(N)=O)c2N)o1` (centres undefined) as the compound, how does the inhibition read?
Answer: -7.23%

Question: Which inhibition does the source give for `COc1ccc(/C=C2/C(=O)N(c3ccccc3)N=C2C)cc1OC` here?
Answer: 8.2%

Question: For `COc1cc(/C=C2/C(=O)N(c3ccccc3)N=C2C)ccc1OS(=O)(=O)c1ccccc1`, which inhibition is on record?
Answer: 11%

Question: Which inhibition does the source give for `CCOC(=O)N1CCN(Cc2ccc3ccccc3c2)CC1` here?
Answer: 9.89%

Question: For `O=C(Nc1cccn2ncnc12)C(Cl)Cl`, which inhibition is on record?
Answer: 8.05%

Question: With `CCCCC(=O)Nc1cccn2ncnc12` as the compound, how does the inhibition read?
Answer: -5.05%

Question: With `Cc1ccc(/C=C2/SC(=S)N(CCC(=O)N3CCOCC3)C2=O)cc1` as the compound, how does the inhibition read?
Answer: -5.59%

Question: For `CCCn1c(=N)n(CC(=O)c2ccc(Cl)cc2)c2ccccc21`, which inhibition is on record?
Answer: 20.9%

Question: For `CCCCn1c(=N)n(CC(=O)c2ccc(OC)cc2)c2ccccc21`, which inhibition is on record?
Answer: 2.91%

Question: For `Cc1ccc(S(=O)(=O)NCc2ccc(C(=O)NCc3cccnc3)cc2)cc1`, which inhibition is on record?
Answer: -0.01%

Question: Which inhibition does the source give for `Cc1cc(NC(=O)c2cc(-c3cccc(Cl)c3)on2)no1` here?
Answer: 4.25%

Question: For `O=C(NNS(=O)(=O)c1ccccc1[N+](=O)[O-])c1ccccc1[N+](=O)[O-]`, which inhibition is on record?
Answer: -1.87%

Question: With `C=CCSC1=N/C(=C\c2ccc3c(c2)OCO3)C(=O)S1` as the compound, how does the inhibition read?
Answer: 2.93%

Question: Which inhibition does the source give for `Cc1nc(N=C(N)N)nc2ccccc12` here?
Answer: 0.45%

Question: For `CCc1nc(N=C(N)N)nc2ccccc12`, which inhibition is on record?
Answer: -2.46%

Question: For `Cc1cc(C2C(=O)c3ccccc3C2=O)c(C)c(C)c1C`, which inhibition is on record?
Answer: 30.3%

Question: With `Cc1ccc(C2C(=O)c3ccccc3C2=O)cc1` as the compound, how does the inhibition read?
Answer: 7.43%

Question: Which inhibition does the source give for `CC(=O)NC12CC3CC(C1)CC(C(=O)N(C)CC(=O)Nc1cccc(F)c1)(C3)C2` here?
Answer: 6.36%

Question: With `CC(NC(=O)c1cc(COc2c(F)cccc2F)on1)c1cnn(-c2ccccc2)c1` (centres undefined) as the compound, how does the inhibition read?
Answer: 1.01%

Question: For `Cc1sc2ncnc(N3CCC(C(=O)N(C)CC(=O)Nc4ccccc4Cl)CC3)c2c1C`, which inhibition is on record?
Answer: 67.4%

Question: Which inhibition does the source give for `CCCCn1c(N)c(N(CC(C)C)C(=O)C2CCN(c3ncnc4sc(C)c(C)c34)CC2)c(=O)[nH]c1=O` here?
Answer: 54.4%

Question: Which inhibition does the source give for `CNC(=O)CSc1nnc(-c2ccco2)n1-c1cccc(C)c1C` here?
Answer: -8.51%

Question: With `O=C(Cc1ccc(F)cc1)NCCS(=O)(=O)N1CCN(c2ccccc2)CC1` as the compound, how does the inhibition read?
Answer: -9.43%

Question: Which inhibition does the source give for `COc1ccc(/C=C2\SC(=S)N(Cc3cccnc3)C2=O)cc1C` here?
Answer: 12.2%

Question: With `Cc1ccc(S(=O)(=O)N2CCC(C(=O)OCC(=O)NCCc3ccccc3)CC2)cc1C` as the compound, how does the inhibition read?
Answer: 1.72%

Question: For `CCOC(=O)C1CCN(S(=O)(=O)c2ccc(C)c(C)c2)CC1`, which inhibition is on record?
Answer: -5.37%

Question: With `COc1cccc(NC(=O)[C@H](Cc2ccccc2)NC(=O)[C@@H]2Cc3ccccc3CN2)c1` as the compound, how does the inhibition read?
Answer: -7.04%

Question: For `O=C(Nc1ccc(C(F)(F)F)cc1-c1ccccc1)c1ccccc1`, which inhibition is on record?
Answer: -5.73%

Question: With `O=C(Nc1cnccn1)C1c2ccccc2Oc2ccccc21` as the compound, how does the inhibition read?
Answer: -4.63%

Question: With `CCOC(=O)c1c(C)[nH]c(C)c1C(=O)CN1C(=O)NC2(CCC(C)CC2)C1=O` (centres undefined) as the compound, how does the inhibition read?
Answer: -4.05%

Question: With `CCc1ccc2oc(-c3cc(N)cc(C)c3O)nc2c1` as the compound, how does the inhibition read?
Answer: 42.6%

Question: With `CCc1ccc2oc(-c3cc(N)ccc3O)nc2c1` as the compound, how does the inhibition read?
Answer: -0.82%
